Source: PubChem BioAssay (NCATS)
Several values for one entry are separate records, joined by “and”; a condition that tells them apart may be missing. Equal entries are not always repeated. Results filed as inconclusive are left out. Activity calls are given as the source filed them. The call rests on the fitted dose curve; in most records, active means well fitted curve in the direction sought with a large enough effect; inconclusive means small, poorly fitted or top-dose-only effect, or another doubt; inactive means no such curve, though single readings can be large; an effect the other way counts as inactive or inconclusive.

Key:
CRL-7250 [1] = test: Cytotoxic Profiling of Annotated Libraries Using Quantitative High-Throughput Screening (AID 1296008); details: Five cell lines viability, CellTiter-Glo ATP luminescence, 48-72 h; max response: stronger effect = lower value; further: nearly all actives have a fitted effect of over 60% in size; on max response: on the % scale 0 is the no-effect control and ±100 the full control effect
Method in brief: (§1)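 Cells exposed to compounds for 48 or 72 hr at 37 degrees Celsius. Viability read as ATP-coupled luminescence with CellTiter-Glo after 10 min at room temperature.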

HEK293 = test: as above; details: Five cell lines viability, CellTiter-Glo ATP luminescence, 48-72 h; max response: stronger effect = lower value
Method in brief: as §1

HaCat [2] = test: as above; details: Five cell lines viability, CellTiter-Glo ATP luminescence, 48-72 h; max response: stronger effect = lower value
Method in brief: as §1

KB-3-1 = test: as above; details: Five cell lines viability, CellTiter-Glo ATP luminescence, 48-72 h; max response: stronger effect = lower value
Method in brief: as §1

NIH3T3 [3] = test: as above; details: Five cell lines viability, CellTiter-Glo ATP luminescence, 48-72 h; max response: stronger effect = lower value
Method in brief: as §1

CRL-7250 [4] = test: qHTS assay to identify novel small-molecules to repurpose for Merkel cell carcinoma treatment (AID 1296009); details: MCC and control cell lines, CellTiter-Glo viability, 72 h; series mostly up to 44.8 µM; further: nearly all actives have a fitted effect of over 60% in size; on activity change, negative = cytotoxicity: on the % scale 0 is the no-effect control and ±100 the full control effect
Method in brief: (§2)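 Dose-response viability screen; 72 hr exposure at 37 degree celsius; CellTiter-Glo added, 10 min room temperature, luminescence read; RLUs scaled between no-cell and DMSO wells.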

HACAT [5] = test: as above; details: MCC and control cell lines, CellTiter-Glo viability, 72 h; at 44.8 µM (top of the series) unless noted
Method in brief: as §2

HEK293T = test: as above; details: MCC and control cell lines, CellTiter-Glo viability, 72 h; at 44.8 µM (top of the series)
Method in brief: as §2

MCC-13 = test: as above; details: MCC and control cell lines, CellTiter-Glo viability, 72 h; series mostly up to 46 µM
Method in brief: as §2

MKL-1 = test: as above; details: MCC and control cell lines, CellTiter-Glo viability, 72 h; series mostly up to 46 µM
Method in brief: as §2

MKL-2 = test: as above; details: MCC and control cell lines, CellTiter-Glo viability, 72 h; series mostly up to 46 µM
Method in brief: as §2

UISO = test: as above; details: MCC and control cell lines, CellTiter-Glo viability, 72 h; series mostly up to 46 µM
Method in brief: as §2

WaGa = test: as above; details: MCC and control cell lines, CellTiter-Glo viability, 72 h; series mostly up to 46 µM
Method in brief: as §2

C33A = test: Primary qHTS to identify gynecologic anti-cancer compounds using libraries of approved drugs and bioactive compounds (AID 1345084); details: Gynecologic cancer cell panel viability, ATPlite luminescence, 48 h; series mostly up to 57.5 µM; further: on the % scale 0 is the no-effect control and ±100 the full control effect; nearly all actives have a fitted effect of over 55% in size
Method in brief: (§3)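 ATP-based viability (ATPlite), 1,000 cells/well, 16 h pre-incubation, 48 h compound at 37 C, 5% CO2, 15 min RT before read.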

CAOV3 = test: as above; details: Gynecologic cancer cell panel viability, ATPlite luminescence, 48 h; series mostly up to 57.5 µM
Method in brief: as §3

CASKI = test: as above; details: Gynecologic cancer cell panel viability, ATPlite luminescence, 48 h; series mostly up to 57.5 µM
Method in brief: as §3

TAB165 = test: qHTS profiling for inhibitors of Plasmodium falciparum proliferation (AID 504749); further: nearly all actives have a fitted effect of over 60% in size; further: potency means the concentration at half of the fitted maximal effect; details: P. falciparum in erythrocytes, SYBR Green DNA, 72 h; series mostly up to 28.7 µM
Method in brief: (§4)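 Each compound contacts P. falciparum-infected red blood cells for 72 h at 37 C; lysis buffer (Tris, EDTA, saponin, Triton X, SYBR Green I) is added and fluorescence measured next morning; values normalized to controls.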

NIH3T3 [6] = test: qHTS assay to identify novel small-molecules to repurpose for Merkel cell carcinoma treatment (AID 1296009); details: MCC and control cell lines, CellTiter-Glo viability, 72 h; at 44.8 µM (top of the series) unless noted; further: nearly all actives have a fitted effect of over 60% in size; on activity change, negative = cytotoxicity: on the % scale 0 is the no-effect control and ±100 the full control effect
Method in brief: as §2

W2 = test: qHTS profiling for inhibitors of Plasmodium falciparum proliferation (AID 504749); further: nearly all actives have a fitted effect of over 60% in size; further: potency means the concentration at half of the fitted maximal effect; details: P. falciparum in erythrocytes, SYBR Green DNA, 72 h; series mostly up to 28.7 µM
Method in brief: as §4

MCC-26 = test: qHTS assay to identify novel small-molecules to repurpose for Merkel cell carcinoma treatment (AID 1296009); details: MCC and control cell lines, CellTiter-Glo viability, 72 h; series mostly up to 46 µM; further: nearly all actives have a fitted effect of over 60% in size; on activity change, negative = cytotoxicity: on the % scale 0 is the no-effect control and ±100 the full control effect
Method in brief: as §2

CNC(=O)c1ccc(N2C(=S)N(c3ccc(C#N)c(C(F)(F)F)c3)C(=O)C23CCC3)cc1F
inactive: outcome (CRL-7250 [1]) | max response (HEK293) -7.61% | outcome (HEK293) | outcome (HaCat [2]) | max response (KB-3-1) 0.285% and 2.98% | max response (NIH3T3 [3]) 3.77% and -4.83% | outcome (CRL-7250 [4]) | outcome (HACAT [5]) | outcome (HEK293T) | Potency (MCC-13) | Potency (MKL-1) | Potency (MKL-2) | Potency (UISO) | Potency (WaGa) | Potency (C33A) | Potency (CAOV3) | Potency (CASKI)

CC(C)(N)Cc1ccc(Cl)cc1
inactive: Potency (TAB165) | max response (CRL-7250 [1]) 0.791% | max response (HEK293) 3.33% | outcome (HaCat [2]) | max response (KB-3-1) -1.79% | outcome (NIH3T3 [3]) | outcome (HACAT [5]) | Potency (MCC-13) | Potency (MKL-1) | Potency (MKL-2) | outcome (NIH3T3 [6]) | Potency (UISO) | Potency (WaGa) | Potency (C33A) | Potency (CAOV3) | Potency (CASKI)

CN1C(=S)CN=C(c2ccccc2)c2cc(Cl)ccc21
inactive: Potency (TAB165) | Potency (W2) | outcome (CRL-7250 [1]) | max response (HEK293) -23.9% | outcome (HaCat [2]) | max response (KB-3-1) 4.4% | outcome (NIH3T3 [3]) | outcome (CRL-7250 [4]) | outcome (HACAT [5]) | Potency (MCC-13) | Potency (MCC-26) | Potency (MKL-1) | Potency (MKL-2) | outcome (NIH3T3 [6]) | Potency (UISO) | Potency (WaGa) | Potency (C33A) | Potency (CAOV3) | Potency (CASKI)

CC(C)CC(N(C)C)C1(c2ccc(Cl)cc2)CCC1 (stereo not drawn)
inactive: Potency (TAB165) | Potency (W2) | max response (CRL-7250 [1]) 1.51% and -18.8% | max response (HEK293) 3.97% and -10.6% | max response (HaCat [2]) -11.1% | outcome (HaCat [2]) | max response (KB-3-1) 20.9% and 1.72% | max response (NIH3T3 [3]) -0.177% | outcome (NIH3T3 [3]) | outcome (HACAT [5]) | Potency (MCC-13) | Potency (MKL-1) | Potency (MKL-2) | outcome (NIH3T3 [6]) | Potency (UISO) | Potency (WaGa) | Potency (C33A) | Potency (CAOV3)

C=C1CC[C@@]2(O)[C@H]3Cc4ccc(O)c5c4[C@@]2(CCN3CC2CC2)[C@H]1O5
inactive: Potency (TAB165) | max response (CRL-7250 [1]) 2.77% | max response (HEK293) -5.09% | outcome (HaCat [2]) | max response (KB-3-1) 3.52% | outcome (NIH3T3 [3]) | outcome (HACAT [5]) | Potency (MCC-13) | Potency (MKL-1) | Potency (MKL-2) | outcome (NIH3T3 [6]) | Potency (UISO) | Potency (WaGa) | Potency (C33A) | Potency (CAOV3) | Potency (CASKI)
active: Potency (W2) 6.75 µM

NCC(CC(=O)O)c1ccc(Cl)cc1 (stereo not drawn)
inactive: Potency (TAB165) | Potency (W2) | max response (CRL-7250 [1]) 2.02% | max response (HEK293) -1.23% | outcome (HaCat [2]) | max response (KB-3-1) 2.79% | max response (NIH3T3 [3]) 0.0761% | outcome (HACAT [5]) inactive [at 0.588 µM] | activity change, negative = cytotoxicity (MCC-13) -6.05% [at 0.597 µM] | activity change, negative = cytotoxicity (MKL-1) -6.57% [at 0.597 µM] | activity change, negative = cytotoxicity (MKL-2) -11.6% [at 0.597 µM] | activity change, negative = cytotoxicity (UISO) -4.03% [at 0.597 µM] | activity change, negative = cytotoxicity (WaGa) -6.81% [at 0.597 µM] | activity change, negative = cytotoxicity (C33A) 1.19% [at 0.462 µM] | activity change, negative = cytotoxicity (CAOV3) 8.76% [at 0.462 µM] | activity change, negative = cytotoxicity (CASKI) 17.3% [at 0.462 µM]
